About 8,600 (12%) of roughly 69,000 compounds showed an effect of 50% or more. The list comes from a sample in which strong results are over-represented; it also holds similar structures and randomly drawn compounds.
system: Plasmodium berghei; assay: Screen against P. berghei liver stage (PbLuc), transformed with Luciferase, at 10uM; type: functional, HepG2; settings: tested at 10 uM

| Structure (SMILES) | INHIBITION [%] |
| --- | --- |
| CCN(Cc1ccoc1)C(=O)NC1CCN(CC2CC2)C1 (configuration not stated) | 19.3 |
| COCCN1C(=O)[C@]2(CC[C@@H]3CN(C(=O)NC(C)C)C[C@@H]32)N=C1C | 57.1 |
| COCCN1CCN(Cc2cnc(C)nc2)CC1 | -9.32 |
| COCCN(Cc1cnn(C)c1)CC1CCN(C(C)C)CC1 | 33.7 |
| COCCOc1ccc(NC(=O)C2CC(=O)N(C(C)C)C2)cn1 (configuration not stated) | -21.8 |
| Cc1ccsc1C(=O)N1CCc2ncc(CN3CCCC3)n2CC1 | 8.6 |
| CC1CCCN(Cc2ccc(CNC(=O)NCc3ccon3)cc2)C1 (configuration not stated) | -18.6 |
| O=C(NCc1ccco1)[C@H]1C[C@@H]2CCN(c3ccncn3)C[C@@H]2O1 | 21.7 |
| Cc1cnn(CC2CCCCN2CC(=O)N(C)Cc2ccc(C)o2)c1 (configuration not stated) | 53.4 |
| CCc1cc(CNC(=O)N(C2CC2)C(C)c2ccco2)on1 (configuration not stated) | 3.3 |
| CN(C)CCN1CCO[C@H]2CN(C(=O)N(C)C)C[C@H]21 | 33.4 |
| CC(C)N1CCCC(C(=O)N2CCc3c(nc(CC4CC4)[nH]c3=O)C2)C1 (configuration not stated) | 26.9 |
| CCn1ncnc1CN1CCOC(Cc2cccc3ccccc23)C1 (configuration not stated) | 44.3 |
| COc1ccc(-c2noc(C(N)CCSC)n2)cc1 (configuration not stated) | 36.2 |
| CCn1nc(C)c(NC(=O)CN2CC[C@@H](F)C2)c1C | 24.5 |
| CNC(=O)Cn1c(-c2ccco2)nn(-c2ccccc2OC)c1=O | 59.5 |
| CC(=O)N1Cc2cnc(C(C)(C)C)nc2C1 | 19.8 |
| Cn1cncc1C(=O)N1CCCC(c2ccn[nH]2)C1 (configuration not stated) | -35.9 |
| CCCn1nc2c(cc1=O)CN(Cc1nc(-c3ccoc3)no1)CC2 | 61.1 |
| c1ccc(N2CCC(OCC3CCCCO3)CC2)nc1 (configuration not stated) | 62.9 |
| CC(C)n1[nH]c(=O)c2c1NC(=O)CC2c1ccc(S(C)(=O)=O)cc1 (configuration not stated) | -2.43 |
| CCOCCCn1c(NC(=O)c2scnc2C)nc2ccccc21 | 69.8 |
| Cc1cccc2nc(C(=O)N3CCC4(CCC(=O)N(C)C4)CC3)c(F)n12 | 33.4 |

| Structure (SMILES) | INHIBITION [%] |
| --- | --- |
| Cc1ccc(CN(C(=O)NCC2CCS(=O)(=O)C2)C2CC2)o1 (configuration not stated) | -39.2 |
| Cc1csc([C@@H]2C[C@@H]3CCN(Cc4cc(C)on4)C[C@H]3O2)n1 | 26.7 |
| COc1ncccc1C(=O)N1C[C@@H]2COC[C@]2(CN(C)C)C1 | -35.2 |
| CC(C)c1nn(C)c(N(C)C)c1CNCc1cccnc1 | -3.48 |
| C[C@@H]1CN(C(=O)c2cc(Cn3cnc4ccccc43)on2)C[C@H](C)O1 | 30.5 |
| CCc1nnc2n1CCN(C(=O)CCOc1cc(C)ccc1C)C2 | -3.19 |
| O=C(Cc1cccs1)N1Cc2nc(COCC3CC3)oc2C1 | 18.6 |
| Cn1ccc(CN2CCC(CC(=O)NC3CCCC3)CC2)cc1=O | 27.2 |
| CCc1c(C)n(C)c2nc3ccccc3n2c1=O | -13.8 |
| O=C(N1CCOCC1)N1CCC(Nc2ccncn2)CC1 | 29.4 |
| O=C(NCc1cccnc1)C1=NOC2(CCCN(CCO)C2)C1 (configuration not stated) | 60.1 |
| Cc1nc(-c2ccnc(N3CCNCC3)n2)no1 | -17 |
| CC(Cn1cccn1)C(=O)N1CCCN(Cc2cscn2)CC1 (configuration not stated) | -0.29 |
| Cc1nc(CCC(N)=O)cc(C2CCCN2S(C)(=O)=O)n1 (configuration not stated) | 26.1 |
| CNc1ncccc1CN1CCN(C(C)=O)CC(C(N)=O)C1 (configuration not stated) | -61.5 |
| CCC(NC(=O)CCCN1CCCCC1)c1cn2cccnc2n1 (configuration not stated) | 37.7 |
| CN(C)CCO[C@H]1CN(C(=O)c2cscn2)[C@@H]2COC[C@H]12 | -16.1 |
| COc1ccccc1C1CNC(=O)c2nc(-c3ncc[nH]3)[nH]c2C1 (configuration not stated) | 1.81 |
| COc1nc(C)c(C(=O)NCc2cc(N3CCOCC3)ncn2)s1 | 34 |
| O=C(Nc1ccc2c(c1)OCO2)N1CCN(CCn2cccn2)CC1 | 42.8 |
| CS(=O)(=O)CCNC(=O)Nc1ccc(Cl)cc1-n1cccc1 | 35.4 |
| CCNC(=O)[C@@H]1C[C@H](NC(=O)c2cc(CC)n[nH]2)CN1Cc1ccsc1 | -20.5 |
| CC(=O)NC1CCCN(c2ccc(C#N)cc2C(F)(F)F)C1 (configuration not stated) | -17.9 |

| Structure (SMILES) | INHIBITION [%] |
| --- | --- |
| CN(C)C(=O)Cc1nc(CN2CCn3c(nnc3C3CC3)C2)cs1 | 8.81 |
| Cc1ccc(CC(=O)NC(C)C(=O)N2CCS(=O)(=O)CC2)s1 (configuration not stated) | 76.2 |
| CN1CCN(C[C@@H]2CN(C(=O)CC3CCCCC3)C[C@@H]2CO)CC1 | 6.65 |
| Cc1cc(=O)c2ccccc2n1CC1CCNC1 (configuration not stated) | 12.8 |
| CCCN1C[C@H](NC(=O)c2cc(C)no2)[C@@H](c2ccc(OC)cc2)C1 | 35.2 |
| N#Cc1ccc(C(=O)N2CCC3(CC2)CC3)cc1 | 40.8 |
| CNC(=O)[C@@H]1CCO[C@@H]2CCN(C3CCOCC3)C[C@@H]21 | -46.9 |
| CNC(=O)COC1COC2(CCN(c3ncccn3)CC2)C1 (configuration not stated) | 27.5 |
| COCCN1C[C@@H](c2ccccc2)[C@@]2(CCN(CC(=O)N(C)C)C2=O)C1 | -4.82 |
| CC(=O)N1CCCN(C2CCCCc3ccccc32)CC1 (configuration not stated) | 55.4 |
| CC1(NC(=O)Cc2csc(-c3ccccc3Cl)n2)CCS(=O)(=O)C1 (configuration not stated) | 34.6 |
| CN(C)c1nc2cn(C3CCSCC3)c(=O)c-2c[nH]1 | 18.65 |
| Cc1nc(CN2CCN(C(=O)CCc3cccc(Cl)c3)CC2)no1 | 75.2 |
| Cc1cc(CN2CC[C@H]3[C@H]2CCN3CC(=O)N(C)C)oc1C | 38.3 |
| NC(=O)N1CCC2(CCN(C(=O)c3cccnc3)CC2)C1 | 86.5 |
| COc1ncc(CN2CCC3(CCCN(CC4CCCCC4)C3)C2)cn1 (configuration not stated) | 6.94 |
| CC(C)c1nnc(NC(=O)Cc2ccc(F)cc2)[nH]1 | 51.1 |
| COc1cccnc1NC(=O)c1ccc(COCC(F)(F)F)cc1 | 62.4 |
| Cc1ccc(CN2CCC3(CC2)C(=O)N(CCO)CCN3C)o1 | 18.6 |
| CCS(=O)(=O)N1CCCC(c2ccnc(N(C)C)c2)C1 (configuration not stated) | 0.301 |
| Cn1ccnc1CN1CCC2(CC1)COC2 | 61.3 |
